Reference: PubChem BioAssay (NCI)
This is part of a sample that, as a whole, favours compounds with a hit. Of some 79,000 tested, about 15% had one in any assay. No stated cut-off is given here; in the data, active means growth inhibition above about 70%; inactive means the rest.

What was measured:
[1] = NCI Yeast Anticancer Drug Screen. Data for the rad50 strain (AID 155);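 further: 0% = growth of vehicle-only cultures of the same strain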; conditions: S. cerevisiae rad50 strain growth inhibition; at 50.0 µM; stronger effect = higher value
How it was run: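 Compounds were tested on a yeast strain with an engineered DNA damage repair alteration; the reported value is growth inhibition normalised to vehicle treatment.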

[2] = NCI Yeast Anticancer Drug Screen. Data for the mec2-1 strain (AID 157); conditions: S. cerevisiae mec2-1 strain, at 50.0 µM, stronger effect = higher value
How it was run: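 Mutant yeast (mec2-1) grown with compound; growth inhibition relative to vehicle control reported.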

[3] = NCI Yeast Anticancer Drug Screen. Data for the sgs1 mgt1 strain (AID 161);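 further: 0% = growth of cultures given vehicle only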; conditions: S. cerevisiae sgs1 mgt1 strain, at 50.0 µM, stronger effect = higher value
How it was run: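 Percent growth inhibition was derived by comparing compound-exposed mutant yeast with vehicle-exposed cultures. The strain carries alterations in DNA damage repair.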

[4] = NCI Yeast Anticancer Drug Screen. Data for the cln2 rad14 strain (AID 165);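 further: 0% = growth equal to vehicle treated cultures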; conditions: S. cerevisiae cln2 rad14 strain, at 50.0 µM, stronger effect = higher value
How it was run: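 Readout is yeast growth inhibition versus vehicle-treated controls, using a strain with cln2 and rad14 alterations exposed to compound.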

[5] = NCI Yeast Anticancer Drug Screen. Data for the bub3 strain (AID 167); conditions: S. cerevisiae bub3 mutant strain, at 50.0 µM, stronger effect = higher value
How it was run: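 Growth of a checkpoint-deficient yeast mutant is measured after compound exposure. Values represent inhibition relative to vehicle.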

[6] = NCI Yeast Anticancer Drug Screen. Data for the mlh1 rad18 strain (AID 175); conditions: S. cerevisiae mlh1 rad18 strain growth inhibition; at 50.0 µM; stronger effect = higher value
How it was run: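 Genetically defined yeast (DNA repair-deficient) exposed to compounds; growth inhibition determined relative to vehicle.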

Measured: growth inhibition

CCCCCCC(=O)OCC
inactive: [1] 16.3% | [2] -3.4% | [3] -4.7% | [4] 0.9% | [5] 12.9% | [6] 14.2%

CCOC(=O)c1cnc(SC)nc1Nc1ccc(Cl)cc1
inactive: [1] -13.8% | [2] -9.4% | [3] -6.55% | [4] -8.65% | [5] 0.55% | [6] -31.2%

CCCCCOC(c1cc2c(cc1Br)OCO2)C(C)Br (stereo not drawn)
inactive: [1] 8.9% | [2] 22.1% | [3] 10.8% | [4] 19.4% | [5] 22.8% | [6] 13.5%

CC(=O)Nc1c(C)cccc1[N+](=O)[O-]
inactive: [1] 5.35% | [2] -14.2% | [3] 0% | [4] -17.6% | [5] 2.8% | [6] 3.65%

O=C(O)c1ccc(Br)cc1
inactive: [1] 5.1% | [2] -6.05% | [3] 2.8% | [4] -25.2% | [5] 9.8% | [6] 0%

O=C1C=CC(=O)c2c1ccc1c3ccccc3n(CCCCCn3c4ccccc4c4ccc5c(c43)C(=O)C=CC5=O)c21
inactive: [1] -20.8% | [2] -9.85% | [3] -18.2% | [4] 0.8% | [5] -28.4% | [6] -19%

N#CNc1nc(N)cc(N)n1
inactive: [1] 2.25% | [2] 9.35% | [3] -1.5% | [4] -5.85% | [5] -1% | [6] -4.6%

O=[N+]([O-])c1ccc(/C(=N/Nc2ccccc2)c2ccc(Cl)cc2)cc1
inactive: [1] 13.2% | [2] 2.1% | [3] 1.65% | [4] -14.1% | [5] 9.8% | [6] 4.1%

Cc1cc2c(C)nn(Cc3ccc(Cl)cc3Cl)c2c(C#N)c1C
inactive: [1] 18.2% | [2] -14.8% | [3] 24.9% | [4] 20.1% | [5] 5.8% | [6] 31.6%

CC(=O)Nc1cc(OC(C)=O)c(OC(C)=O)c2ccccc12
inactive: [1] -7.45% | [2] -6.9% | [3] -0.6% | [4] -1.55% | [5] -33.1% | [6] 1.1%

Cc1cccc(O)c1C(=O)O
inactive: [1] -8.15% | [2] -12% | [3] -15.6% | [4] -9.45% | [5] 9.05% | [6] -0.25%

CCNC(=O)NCc1cccc2ccccc12
inactive: [1] -0.05% | [2] -8.15% | [3] -7.15% | [4] -74.2% | [5] 5.15% | [6] -1.6%

CC1(C)CC(O)CC(O)C1 (stereo not drawn)
inactive: [1] -4.3% | [2] -0.55% | [3] -0.2% | [4] 14.1% | [5] -0.15% | [6] -6.9%

O=C(NC(=O)c1cc(-c2ccccc2)n[nH]1)c1ccccc1
inactive: [1] -71.5% | [2] -10.1% | [3] -14.4% | [4] -6.3% | [5] -20.4% | [6] -10.8%

Cc1c(C)c(C(Cl)(Cl)Cl)c(C)c(C)c1Br
inactive: [1] -0.7% | [2] 4.8% | [3] -0.75% | [4] 8.15% | [5] 3.6% | [6] -7.3%

Cc1nc(-c2ccccc2)ncc1C(O)CN1CCCCC1 (stereo not drawn)
inactive: [1] -21.7% | [2] 25.6% | [3] 18.1% | [4] -43.2% | [5] 20.5% | [6] 2.25%

C=CC(C)(O)/C=C/C=C(\C)C(CC1OC1(C)C)OC(=O)/C(C)=C\C (stereo not drawn)
inactive: [1] -10.8% | [2] -16.9% | [3] 3.55% | [4] 10.3% | [5] -19.6% | [6] -64.1%

CC12CCCC=C1C(C)(C)C(O)CC2 (stereo not drawn)
inactive: [1] 3.45% | [2] 1.7% | [3] 2.95% | [4] 7.3% | [5] -26.8% | [6] 0.8%

O=[N+]([O-])c1ccc(CN(Cc2ccc([N+](=O)[O-])cc2)c2ccc3c(c2)C(O)c2ccccc2-3)cc1 (stereo not drawn)
inactive: [1] 9.95% | [2] 1% | [3] 7.8% | [4] 7.85% | [5] 1.8% | [6] 12.2%

Oc1ccc2c(c1)CCC2
inactive: [1] 25% | [2] -1.95% | [3] -1.3% | [4] 8% | [5] -10.8% | [6] -19.6%

CS(=O)(=O)Nc1ccccc1-c1nc2ccccc2c(=O)o1
inactive: [1] 26.6% | [2] 30.7% | [3] 27.2% | [4] 14.3% | [5] 33.2% | [6] 27.7%

O=c1[nH]c2ccccc2nc1/C=C/NC(=S)Nc1ccccc1
inactive: [1] -11.4% | [2] -18.1% | [3] -20% | [4] 6% | [5] -0.95% | [6] -2.2%

CN(C)CCNC(=O)c1cccc2c(Nc3ccc(S(=O)(=O)N=C(N)N)cc3)c3ccccc3nc12
inactive: [1] -24.4% | [2] -0.3% | [3] -37% | [4] 8.35% | [5] -34.9% | [6] 53.9%

O=C1C2=Cc3ccccc3OC2(O)Oc2cc(O)ccc21 (stereo not drawn)
inactive: [1] 10.5% | [2] 11.2% | [3] 0.05% | [4] -4.1% | [5] -2.15% | [6] -36.6%

CCOC(=O)CNc1nc(Cl)nc(NCC(=O)OCC)n1
inactive: [1] 3.05% | [2] -4.6% | [3] -0.05% | [4] -43.2% | [5] 28.9% | [6] 1.4%

C=C(Cl)C(=C)CCC(Cl)C(C)(C)Cl (stereo not drawn)
inactive: [1] 12.6% | [2] 9.4% | [3] -13.7% | [4] 2.5% | [5] -16.8% | [6] -8.4%

CCN(CC)CC1CCCCN1CC(=O)N1c2ccccc2NC(=O)c2ccccc21 (stereo not drawn)
inactive: [1] -6.85% | [2] -3.25% | [3] 5.25% | [4] -6.1% | [5] -1.9% | [6] 5.95%

Cn1c(=O)[nH]c(=O)c2[nH]c(=O)c(=O)n(C)c21
inactive: [1] -3.15% | [2] 23.3% | [3] 1.55% | [4] -1.9% | [5] -9.5% | [6] -13.1%

O=C1/C(=C/c2ccc(C(=O)O)cc2)CNC/C1=C\c1ccc(C(=O)O)cc1
inactive: [1] -7.4% | [2] -14.9% | [3] -3.05% | [4] -15.4% | [5] 3.8% | [6] -11.8%

C[N+](C)([O-])CCCNc1ccnc2cccc([N+](=O)[O-])c12
inactive: [1] 24.1% | [2] 6.6% | [3] 28.9% | [4] 8.4% | [5] 9.95% | [6] -21.4%

OCCN(CCO)c1ncnc2c1ncn2CCc1ccccc1
inactive: [1] 13.6% | [2] -0.25% | [3] 16.2% | [4] -16% | [5] 4.1% | [6] -2.25%

COc1ccc(CCC(=O)O)c(C(CC(=O)O)C(=O)O)c1OS(=O)(=O)c1ccc(C)cc1 (stereo not drawn)
inactive: [1] -21.2% | [2] -30.3% | [3] -40.5% | [4] 6.05% | [5] -33.3% | [6] -21.6%

CC(=O)OC1CC(OC(C)=O)C(OC(C)=O)CC1OC(C)=O (stereo not drawn)
inactive: [1] 7.95% | [2] -5.15% | [3] -9.45% | [4] -18.2% | [5] 1.05% | [6] 12.6%

N/C(=N\OC(=O)NC(Cl)=C(Cl)Cl)c1ccc(Cl)cc1
inactive: [1] -18.9% | [2] -34.4% | [3] 7.4% | [4] 16.7% | [5] -13.9% | [6] -7.95%

Cc1ncc(CO)c(Nc2ccccc2)n1
inactive: [1] 1.85% | [2] 5.8% | [3] -0.25% | [4] -25.5% | [5] -4.8% | [6] 8.4%

CN=C(c1ccccc1)N(O)c1ccccc1
inactive: [1] -16.1% | [2] -1.15% | [3] -8.15% | [4] -10.1% | [5] -1.65% | [6] 6.2%

Cc1nc(N)[nH]c(=O)c1CCCN(c1ccccc1)S(=O)(=O)c1ccc(N)cc1
inactive: [1] 9.4% | [2] -1.35% | [3] -2.3% | [4] -22.9% | [5] -2.35% | [6] 19.6%

COc1ccc(OC)c(N=Cc2ccc(C=Nc3cc(OC)ccc3OC)cc2)c1
inactive: [1] -8% | [2] -12.3% | [3] -10.6% | [4] 4.7% | [5] -9% | [6] -5.8%
